About 2,000 (36%) of roughly 5,500 compounds were called active. Roughly 18% stayed inconclusive and do not appear here. This is one part of the list. A number with no mark means an inactive call. No stated cut-off is given here; in the data, active means normalized growth mostly below about 0.91 (no sharp cut-off); inconclusive means no clear call, values can overlap the other calls; inactive means mostly above about 0.92.
Assay: chemical genetic growth profiling, strain panel (AID 1159580);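 further: tested at 20 µM; growth read once vehicle control cultures reached saturation at 30 °C; 1 = growth at the plate median or of vehicle wells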
Settings: S. cerevisiae deletion strains, growth OD
[1] = locus YPL055C, strain LGE1, stronger effect = lower value
[2] = locus YBL105C, strain PKC1, stronger effect = lower value
[3] = locus YBR135W, strain CKS1, stronger effect = lower value
[4] = locus YBR136W, strain MEC1, stronger effect = lower value
[5] = locus YBR160W, strain CDC28, stronger effect = lower value
[6] = locus YDL017W, strain CDC7, stronger effect = lower value
[7] = locus YDL028C, strain MPS1, stronger effect = lower value
[8] = locus YDL101C, strain DUN1, stronger effect = lower value
[9] = locus YDL108W, strain KIN28, stronger effect = lower value
[10] = locus YDL132W, strain cdc53, stronger effect = lower value
[11] = locus YDL214C, strain PRR2, stronger effect = lower value
[12] = locus YDR052C, strain DBF4, stronger effect = lower value
[13] = locus YDR054C, strain cdc34, stronger effect = lower value
[14] = locus YDR226W, strain ADK1, stronger effect = lower value
[15] = locus YDR477W, strain SNF1, stronger effect = lower value
[16] = locus YER123W, strain YCK3, stronger effect = lower value
[17] = locus YER133W, strain GLC7, stronger effect = lower value
[18] = locus YFL009W, strain cdc4, stronger effect = lower value
[19] = locus YFL029C, strain CAK1, stronger effect = lower value
[20] = locus YFR003C, strain YPI1, stronger effect = lower value
[21] = locus YFR019W, strain FAB1, stronger effect = lower value
[22] = locus YFR028C, strain CDC14, stronger effect = lower value
[23] = locus YGR040W, strain KSS1, stronger effect = lower value
[24] = locus YGR052W, strain FMP48, stronger effect = lower value
[25] = locus YGR092W, strain DBF2, stronger effect = lower value
[26] = locus YHR030C, strain SLT2, stronger effect = lower value
[27] = locus YHR079C, strain IRE1, stronger effect = lower value
[28] = locus YHR082C, strain KSP1, stronger effect = lower value
[29] = locus YHR205W, strain SCH9, stronger effect = lower value
[30] = locus YIL147C, strain SLN1, stronger effect = lower value
[31] = locus YJL095W, strain BCK1, stronger effect = lower value
[32] = locus YJL128C, strain PBS2, stronger effect = lower value
[33] = locus YJL157C, strain FAR1, stronger effect = lower value
[34] = locus YJR016C, strain ILV3, stronger effect = lower value
[35] = locus YJR066W, strain TOR1 (second series), stronger effect = lower value
[36] = locus YJR066W, strain TOR1, stronger effect = lower value
[37] = locus YKL067W, strain YNK1, stronger effect = lower value
[38] = locus YKL101W, strain HSL1, stronger effect = lower value
[39] = locus YKL193C, strain SDS22, stronger effect = lower value
[40] = locus YLR113W, strain HOG1, stronger effect = lower value
[41] = locus YLR133W, strain CKI1, stronger effect = lower value
[42] = locus YLR403W, strain SFP1, stronger effect = lower value
[43] = locus YML070W, strain DAK1, stronger effect = lower value
[44] = locus YMR001C, strain CDC5, stronger effect = lower value
[45] = locus YMR205C, strain PFK2 (second series), stronger effect = lower value
[46] = locus YNL006W, strain LST8, stronger effect = lower value
[47] = locus YNL020C, strain ARK1, stronger effect = lower value
[48] = locus YNL161W, strain CBK1, stronger effect = lower value
[49] = locus YNL183C, strain NPR1, stronger effect = lower value
[50] = locus YNL207W, strain RIO2, stronger effect = lower value
[51] = locus YNL222W, strain SSU72, stronger effect = lower value
[52] = locus YNL307C, strain MCK1 (second series), stronger effect = lower value
[53] = locus YOL078W, strain AVO1, stronger effect = lower value
[54] = locus YOL136C, strain PFK27, stronger effect = lower value
[55] = locus YOR061W, strain CKA2, stronger effect = lower value
[56] = locus YOR231W, strain MKK1, stronger effect = lower value
[57] = locus YOR329C, strain SCD5, stronger effect = lower value
[58] = locus YPL031C, strain PHO85, stronger effect = lower value
[59] = locus YPL153C, strain RAD53, stronger effect = lower value
[60] = locus YPL204W, strain HRR25, stronger effect = lower value
[61] = locus YPL209C, strain IPL1, stronger effect = lower value
[62] = locus YPL256C, strain CLN2, stronger effect = lower value
[63] = locus YPR111W, strain DBF20, stronger effect = lower value
[64] = strain NNK1, stronger effect = lower value
[65] = strain TSCII, stronger effect = lower value

## NC(=O)c1cc[n+](CC2=C(C(=O)O)N3C(=O)[C@@H](NC(=O)[C@@H](c4ccccc4)S(=O)(=O)[O-])[C@H]3SC2)cc1
Locus YAL040C, strain CLN3, stronger effect = lower value
  normalized growth: 0.993
Locus YCL061C, strain MRC1 (second series), stronger effect = lower value
  normalized growth: 0.999
Locus YER002W, strain NOP16, stronger effect = lower value
  normalized growth: 0.995
Locus YNL128W, strain TEP1, stronger effect = lower value
  normalized growth: 1
Locus YNL175C, strain NOP13, stronger effect = lower value
  normalized growth: 1
Locus YNL197C, strain WHI3, stronger effect = lower value
  normalized growth: 0.983
Locus YNL224C, strain SQS1, stronger effect = lower value
  normalized growth: 1
Locus YOR083W, strain WHI5 (second series), stronger effect = lower value
  normalized growth: 1.07
[1]
  normalized growth: 0.988

## Nc1ccc(Sc2ccccc2)nc1Sc1ccccc1
Locus YAR019C, strain CDC15, stronger effect = lower value
  normalized growth: 0.947
[2]
  normalized growth: 0.961
[3]
  normalized growth: 0.957
[4]
  normalized growth: 0.957
[5]
  normalized growth: 0.95
[6]
  normalized growth: 0.967
[7]
  normalized growth: 0.942
[8]
  normalized growth: 0.963
[9]
  normalized growth: 0.958
[10]
  normalized growth: 0.958
[11]
  normalized growth: 0.927
[12]
  normalized growth: 0.976
[13]
  normalized growth: 0.947
[14]
  normalized growth: 0.957
[15]
  normalized growth: 0.901
[16]
  normalized growth: 0.918
[17]
  normalized growth: 0.927
[18]
  normalized growth: 0.938
[19]
  normalized growth: 0.935
[20]
  normalized growth: 0.961
[21]
  normalized growth: 0.984
[22]
  normalized growth: 0.94
[23]
  normalized growth: 0.909
[24]
  normalized growth: 0.956
[25]
  normalized growth: 0.875
[26]
  normalized growth: 0.697 (active)
[27]
  normalized growth: 0.893
[28]
  normalized growth: 0.948
[29]
  normalized growth: 0.878
[30]
  normalized growth: 0.962
[31]
  normalized growth: 0.859
[32]
  normalized growth: 0.886
[33]
  normalized growth: 0.935
[34]
  normalized growth: 0.965
[35]
  normalized growth: 0.896
[36]
  normalized growth: 0.851
Locus YKL048C, strain ELM1, stronger effect = lower value
  normalized growth: 0.969
[37]
  normalized growth: 0.908
[38]
  normalized growth: 0.913
[39]
  normalized growth: 0.955
Locus YKL203C, strain TOR2, stronger effect = lower value
  normalized growth: 1.01
[40]
  normalized growth: 0.757 (active)
[41]
  normalized growth: 0.945
[42]
  normalized growth: 0.922
[43]
  normalized growth: 0.915
[44]
  normalized growth: 0.956
[45]
  normalized growth: 0.938
Locus YMR277W, strain FCP1, stronger effect = lower value
  normalized growth: 0.938
[46]
  normalized growth: 0.958
[47]
  normalized growth: 0.938
[48]
  normalized growth: 0.968
[49]
  normalized growth: 0.956
[50]
  normalized growth: 0.951
[51]
  normalized growth: 0.951
[52]
  normalized growth: 0.915
[53]
  normalized growth: 0.956
[54]
  normalized growth: 0.921
[55]
  normalized growth: 0.919
Locus YOR119C, strain RIO1, stronger effect = lower value
  normalized growth: 0.935
[56]
  normalized growth: 0.883
[57]
  normalized growth: 0.962
[58]
  normalized growth: 0.906
[59]
  normalized growth: 0.906
[60]
  normalized growth: 0.903
[61]
  normalized growth: 0.959
[62]
  normalized growth: 0.85 (active)
Locus YPR025C, strain CCL1, stronger effect = lower value
  normalized growth: 0.956
Locus YPR106W, strain ISR1, stronger effect = lower value
  normalized growth: 0.957
[63]
  normalized growth: 0.926
[64]
  normalized growth: 0.954
[65]
  normalized growth: 0.945

## CCOC(=O)c1cc(CC)sc1NC(=O)c1ccc([N+](=O)[O-])o1
[2]
  normalized growth: 0.959
[3]
  normalized growth: 0.992
[4]
  normalized growth: 0.999
[5]
  normalized growth: 1
[6]
  normalized growth: 1
[7]
  normalized growth: 0.988
[9]
  normalized growth: 0.998
[10]
  normalized growth: 0.996
[11]
  normalized growth: 0.226 (active)
[12]
  normalized growth: 1
[13]
  normalized growth: 0.985
[14]
  normalized growth: 0.985
[15]
  normalized growth: 0.327 (active)
[16]
  normalized growth: 0.34 (active)
[17]
  normalized growth: 0.347 (active)
[18]
  normalized growth: 0.985
[19]
  normalized growth: 0.929
[20]
  normalized growth: 1
[21]
  normalized growth: 0.3 (active)
[22]
  normalized growth: 0.991
[23]
  normalized growth: 0.43 (active)
[24]
  normalized growth: 0.205 (active)
[25]
  normalized growth: 0.505
[26]
  normalized growth: 0.281 (active)
[27]
  normalized growth: 0.727
[28]
  normalized growth: 0.202 (active)
[29]
  normalized growth: 0.153 (active)
[30]
  normalized growth: 1
[31]
  normalized growth: 0.318 (active)
[32]
  normalized growth: 0.938
[33]
  normalized growth: 0.372 (active)
[34]
  normalized growth: 0.95
[35]
  normalized growth: 0.197 (active)
[36]
  normalized growth: 0.212 (active)
[37]
  normalized growth: 0.435 (active)
[38]
  normalized growth: 0.451 (active)
[39]
  normalized growth: 0.98
[40]
  normalized growth: 0.574 (active)
[41]
  normalized growth: 0.18 (active)
[42]
  normalized growth: 0.129 (active)
[43]
  normalized growth: 0.471 (active)
[44]
  normalized growth: 0.998
[45]
  normalized growth: 0.47 (active)
[46]
  normalized growth: 0.507 (active)
[47]
  normalized growth: 0.338 (active)
[48]
  normalized growth: 0.987
[49]
  normalized growth: 0.175 (active)
[50]
  normalized growth: 0.995
[51]
  normalized growth: 0.993
[52]
  normalized growth: 0.464 (active)
[53]
  normalized growth: 1
[54]
  normalized growth: 0.378 (active)
[55]
  normalized growth: 0.334 (active)
[56]
  normalized growth: 0.756
[57]
  normalized growth: 1
[58]
  normalized growth: 0.169 (active)
[59]
  normalized growth: 0.487 (active)
[60]
  normalized growth: 0.464 (active)
[61]
  normalized growth: 0.979
[62]
  normalized growth: 0.337 (active)
[63]
  normalized growth: 0.906
[64]
  normalized growth: 0.995
[65]
  normalized growth: 0.998

## Cc1cc(C)cc(NC(=S)N2CCN(c3ncc(C(F)(F)F)cc3Cl)CC2)c1
Locus YAL013W, strain DEP1, stronger effect = lower value
  normalized growth: 1
Locus YBR229C, strain ROT2, stronger effect = lower value
  normalized growth: 1.01
Locus YCL061C, strain MRC1, stronger effect = lower value
  normalized growth: 1
[8]
  normalized growth: 1
Locus YDL134C, strain PPH21, stronger effect = lower value
  normalized growth: 0.986
Locus YDR150W, strain NUM1, stronger effect = lower value
  normalized growth: 0.997
Locus YEL061C, strain CIN8, stronger effect = lower value
  normalized growth: 1.01
Locus YGR078C, strain PAC10, stronger effect = lower value
  normalized growth: 1
Locus YGR229C, strain SMI1, stronger effect = lower value
  normalized growth: 0.976
[26]
  normalized growth: 1.02
Locus YHR087W, strain rtc3, stronger effect = lower value
  normalized growth: 1.01
Locus YJR043C, strain POL32, stronger effect = lower value
  normalized growth: 1.01
Locus YJR075W, strain HOC1, stronger effect = lower value
  normalized growth: 0.996
Locus YKL190W, strain CNB1, stronger effect = lower value
  normalized growth: 0.98
Locus YLR039C, strain RIC1, stronger effect = lower value
  normalized growth: 1.04
Locus YLR058C, strain SHM2 (second series), stronger effect = lower value
  normalized growth: 1.01
Locus YLR085C, strain ARP6, stronger effect = lower value
  normalized growth: 0.99
Locus YLR262C, strain YPT6, stronger effect = lower value
  normalized growth: 1.03
Locus YML094W, strain GIM5, stronger effect = lower value
  normalized growth: 1.02
Locus YMR219W, strain ESC1, stronger effect = lower value
  normalized growth: 0.999
Locus YMR263W, strain SAP30, stronger effect = lower value
  normalized growth: 1
Locus YMR307W, strain GAS1, stronger effect = lower value
  normalized growth: 0.907
Locus YNL153C, strain GIM3, stronger effect = lower value
  normalized growth: 1.01
Locus YNL298W, strain CLA4 (second series), stronger effect = lower value
  normalized growth: 1.06
Locus YNL322C, strain KRE1, stronger effect = lower value
  normalized growth: 0.998
Locus YNR030W, strain Alg12, stronger effect = lower value
  normalized growth: 1.02
[1]
  normalized growth: 1.03
Locus YPL241C, strain CIN2, stronger effect = lower value
  normalized growth: 0.886
Locus YPR135W, strain CTF4, stronger effect = lower value
  normalized growth: 1
